Here are results for 40 compounds from PubChem BioAssay (NCATS).

Inconclusive results are not listed. Entries that show only a call come without a potency. Active and inactive are the calls of the source. Calls follow the shape of the full dose curve.
Potency is read from the fitted curve at half-maximal effect.

This assay is described as follows: Cytotoxicity counterscreen for inhibitors of SARS-CoV-2 cell entry (AID 1645845). Also: nearly all actives have a fitted effect of over 50% in size. The note with it: cell viability (SARS-CoV-2 entry assay cells); series mostly up to 57.1 µM. The method in brief:
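After a 15 min room-temperature ATPLite 1step step, luminescence reflected ATP remaining in HEK293-ACE2 cells exposed to compound for 1 h plus 48 h at 37 C, with percent activity set by cell and no-cell controls.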
Background: Counterscreens check selectivity or assay interference.
Take `CN1CCN(c2nc(C3=C(c4c[nH]c5ccccc45)C(=O)NC3=O)c3ccccc3n2)CC1`: the Potency entry is “inactive”. As for `CC(C)(C)S(=O)(=O)c1ccc2nccc(Nc3n[nH]c4ccc(F)cc34)c2c1`, the entry is “inactive”; as for `CN[C@@H](C)C(=O)N[C@H](C(=O)N1CCC[C@H]1C(=O)Nc1snnc1-c1ccccc1)C1CCCCC1`, “inactive”; as for `CCN(CC)CCNc1ccc(C)c2sc3ccccc3c(=O)c12`, 28.2 µM (active).

On to `COCC(=O)NC/C=C/c1ccc2ncnc(Nc3ccc(Oc4ccc(C)nc4)c(C)c3)c2c1`, for which the Potency entry was “inactive”. `Cc1[nH]c(/C=C2\C(=O)Nc3ccccc32)c(C)c1CCC(=O)O`: the Potency entry was “inactive”. With `O=C(C1CC1)N1CC[C@@H](Cc2n[nH]c(=O)n2-c2ccc(-c3ccc4occc4c3)cc2)C1`, the Potency is 4.47 µM (active).

Turning to `CN(C(=O)CNC(=O)/C=C/c1cccc(Cl)c1)C1CCS(=O)(=O)CC1`, the Potency entry was “inactive”. As for `O=C(NCCCNC(=O)c1ccc[nH]c1=O)c1cc(-c2ccccc2)on1`, the entry is “inactive”; as for `CC/C(=C(/c1ccc(/C=C/C(=O)O)cc1)c1ccc2[nH]ncc2c1)c1ccc(F)cc1Cl`, “inactive”. As for `COc1cc2c3c(n(CCCN4CCOCC4)c(=O)c2cc1OC)-c1cc2c(cc1C3=O)OCO2`, the entry is “inactive”. Under `CN1C(=O)c2sccc2N(C)c2nc(Nc3ccc(S(N)(=O)=O)cc3)ncc21` stands “inactive”.

As to `CC(C)(O)CC[C@@H](O)[C@](C)(O)[C@H]1CC[C@@]2(O)C3=CC(=O)[C@@H]4C[C@@H](O)[C@@H](O)C[C@]4(C)[C@H]3CC[C@]12C`, the Potency result was “inactive”. As for `CC1(C)OCCn2c1nc1c(N3CCOCC3)nc(-c3cnc(N)nc3)nc12`, the entry is “inactive”. Consider `Cn1cc(-c2cc(Oc3cc(F)c(NC(=O)C4(C(=O)Nc5ccccc5)CC4)cc3F)ccn2)cn1`, for which the Potency result is “inactive”. Under `O=C(O)CC(C(=O)O)n1c(O)c(C2=c3cc(Br)ccc3=NC2=O)sc1=S` (stereo not given) stands “inactive”. On to `O=C(Nc1cnccc1Cl)N1CCN(Cc2ccc3c(c2)OC(F)(F)O3)CC1`, for which the Potency result is “inactive”.

For `CCC1CCCCN1C(=O)n1ncc(C(O)(c2ccccc2)c2ccccc2)n1` (stereo not given), the Potency is 11.2 µM (active). As for `C=CC(=O)Nc1cccc(Nc2nc(Nc3ccc(N4CCN(C(C)=O)CC4)cc3OC)ncc2C(F)(F)F)c1`, the figure is 31.6 µM (active). As for `Cc1[nH]c(/C=C2\C(=O)Nc3ccc(F)cc32)c(C)c1C(=O)NC[C@H](O)CN1CCOCC1`, the entry is “inactive”; as for `C[C@]1(C(=O)N(CCCC(=O)O)Cc2cccc(Cl)c2)CCN1C(=O)c1csc2ccccc12`, “inactive”; as for `CCC[C@H](NC(=O)/C(C#N)=C/c1cccc(Br)n1)c1ccccc1`, 20 µM (active). Take `O=C(/C=C/N1C[C@H]2C[C@@H]1CN2c1ccccn1)c1ccccc1O`: the Potency result was “inactive”. As for `Cc1ccc2cc(-c3c(C)ccc(C(=O)c4c(-c5ccccc5)n(C)n(-c5ccccc5)c4=O)c3N)ccc2n1`, the entry is “inactive”. For the compound `Cn1nccc1Nc1nccc(-c2cc3c(s2)C(C)(C)N(CCN2CCOCC2)C3=O)n1`, the Potency entry is “inactive”. Take `C[C@@H](Nc1ncnc2[nH]c(-c3ccc(O)cc3)cc12)c1ccccc1`: the Potency result is “inactive”.

Regarding `C=CC(=O)N1CCC[C@H](n2c(=O)n(-c3ccc(Oc4ccccc4)cc3)c3c(N)ncnc32)C1`, the Potency result was “inactive”. As for `CCCC1(CCC)CCC2(CCN(CCCN(CC)CC)C2)CC1`, the figure is 7.08 µM (active). In the case of `Cc1cc(Nc2ncnc3ccc(NC4=NC(C)(C)CO4)cc23)ccc1Oc1ccn2ncnc2c1`, the Potency result is “inactive”. As for `CCOC(=O)c1ccnc(CNCC(=O)N(CC)CCN(C)C)c1`, the entry is “inactive”.

In the case of `COc1cc(N2CCC(N(C)C)CC2)ccc1Nc1ncc(Cl)c(Nc2ccccc2P(C)(C)=O)n1`, the Potency was 15.8 µM (active). Turning to `CCOC(=O)C1=CCCCC1S(=O)(=O)Nc1ccc(F)cc1Cl` (stereo not given), the Potency result is “inactive”. Under `CC(C)NCCCn1c(Sc2cc(Cl)cc(Cl)c2)nc2c(N)ncnc21` stands “inactive”; under `CC(/C=C/C(=O)NO)=C\[C@@H](C)C(=O)c1ccc(N(C)C)cc1`, 7.94 µM (active); under `CNC(=O)c1ccccc1Nc1nc(Nc2ccc3c(c2OC)CCC[C@@H](N2CCN(CCO)CC2)C3)ncc1Cl`, “inactive”. For the compound `COc1ccc(-n2c(SCCCN3C(=O)c4cccc5cccc(c45)C3=O)nnc2-c2ccncc2)cc1`, the Potency entry is “inactive”. As for `C=CC(=O)N1CCC(C2CCNc3c(C(N)=O)c(-c4ccc(Oc5ccccc5)cc4)nn32)CC1` (stereo not given), the entry is “inactive”; as for `C/C=C/C/C=C/CCC(=O)[C@H]1O[C@H]1C(N)=O`, “inactive”. As for `Cc1ccc(-n2nc(C(C)(C)C)cc2NC(=O)NCc2cc(F)ccc2Oc2ccc3c(cnn3CCO)c2)cc1`, the entry is “inactive”; as for `CCCc1cc(C)[nH]c(=O)c1CNC(=O)c1cc(-c2ccc(N3CCN(C(C)C)CC3)nc2)cc2c1cnn2C(C)C`, “inactive”.
